Assay outcomes (PubChem BioAssay)
Mcl1 Bid PPI: disrupts binding of human Mcl-1 to Bid peptide; Q07820; TR-FRET Mcl-1/Bid-Dy647 peptide binding, 1536-well; inhibition, % at 21.7 µM; hit rate 0.97% among 220,000; AID 1021;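 active = compounds that cut the binding signal by more than half at the single screening dose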;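 also: His-tagged Mcl-1 with europium anti-His antibody binding Bid BH3 peptide; 0% = Mcl-1 plus peptide wells and 100% = peptide-only wells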
Target sequence (Q07820 whole entry, looked up): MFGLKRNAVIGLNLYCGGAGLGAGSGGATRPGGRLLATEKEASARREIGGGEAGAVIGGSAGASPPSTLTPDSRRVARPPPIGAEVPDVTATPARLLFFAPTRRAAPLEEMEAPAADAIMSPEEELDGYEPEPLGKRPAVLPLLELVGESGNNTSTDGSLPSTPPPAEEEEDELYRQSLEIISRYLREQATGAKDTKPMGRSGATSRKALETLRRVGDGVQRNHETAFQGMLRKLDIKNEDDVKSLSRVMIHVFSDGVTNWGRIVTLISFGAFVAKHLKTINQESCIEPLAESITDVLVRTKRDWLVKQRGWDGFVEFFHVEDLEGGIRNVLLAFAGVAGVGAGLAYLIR
Mcl1 Noxa PPI: disrupts binding of human Mcl-1 to Noxa peptide; inhibition, % at 21.7 µM; TR-FRET Mcl-1/Noxa peptide binding, 2 h; hit rate 1.5% among 220,000;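 active = compounds that cut the protein-peptide binding signal by more than 50% relative to plate controls in a single-dose test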;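 also: His-tagged Mcl-1 with rhodamine Noxa BH3 peptide and terbium anti-His antibody; 0% = Mcl-1 plus Noxa peptide wells and 100% = peptide-only wells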
Mcl-1 Bim block: human Bim-Mcl-1 interaction inhibition. Q07820. inhibition, % at 10 µM. hit rate 0.1% among 190,000. Bead-based flow cytometry, Bim peptide-Mcl-1 binding; in the data active = inhibition above about 40%;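 also: 0% = no compound tracer wells and 100% = peptide blocker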
Bcl-xL primary: Bcl-xL (human) inhibition | Q07817 | GST-Bcl-xL / FITC-Bim BH3 peptide fluorescence polarization | inhibition, % at 10.9 µM | hit rate 0.7% among 320,000 | AID 2129;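 active = inhibition above the mean of all tested compounds plus 3 SD, cutoff set per campaign, cut at about 30% in these data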;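 also: 0% = DMSO wells and 100% = unlabeled Bim-BH3 peptide competitor; inhibitors lower millipolarization by displacing the labeled peptide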
Target sequence (Q07817 whole entry, looked up): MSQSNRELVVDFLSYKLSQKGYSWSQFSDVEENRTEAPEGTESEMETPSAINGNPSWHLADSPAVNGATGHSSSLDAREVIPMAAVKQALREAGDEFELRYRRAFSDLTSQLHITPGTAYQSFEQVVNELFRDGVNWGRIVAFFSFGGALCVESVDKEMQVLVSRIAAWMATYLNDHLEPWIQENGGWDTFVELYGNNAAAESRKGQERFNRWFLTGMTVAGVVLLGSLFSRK
MCL1-BIM inh: disrupts human MCL1 binding to BIM-BH3 peptide; hit rate 0.68% among 320,000; AID 2057; GST-MCL1 / FITC-Bim-BH3 fluorescence polarization; Q07820; inhibition, % at 10.9 µM;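 active = inhibition above the mean inhibition of all tested compounds plus 3 SD, set per campaign, cut at about 40% in these data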;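 also: 0% = DMSO wells and 100% = unlabeled Bim-BH3 peptide control; higher means more loss of mP so more displacement of Bim peptide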
GLD-1 RNA inh: GLD-1-TGE RNA interaction inhibition (C. elegans) | inhibition, % at 5.96 µM | Q17339 | hit rate 0.44% among 320,000 | purified GLD-1 + fluorescein TGE RNA, fluorescence polarization | AID 2280;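 active = percent inhibition above a per-plate cutoff, the plate mean of test compounds plus 3 SD, cut at about 30% in these data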;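 also: 0% = DMSO wells with GLD-1 and probe and 100% = wells lacking GLD-1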
Active calls of the source: *; . = no result given. Sampled rows, rich in hits. Any-hit rate of the full collection: about 2.3%.

SMILES	Mcl1 Bid PPI	Mcl1 Noxa PPI	Mcl-1 Bim block	Bcl-xL primary	MCL1-BIM inh	GLD-1 RNA inh
CCN(CC)S(=O)(=O)c1ccc(N2CCCC2)c(NS(=O)(=O)c2ccccc2)c1	-44	-4	0	13	9	14
CC(C(=O)N(C)C1CCS(=O)(=O)C1)N1C(=O)/C(=C/c2ccco2)SC1=S (stereo not given)	.	.	.	16	33	9
O=C(CCCN1C(=O)c2cccc3cccc(c23)C1=O)N1CCN(c2ccccc2O)CC1	-22	55*	-4	7	0	8
Cc1cccc(C)c1NC(=O)CN1CCN(C(=O)c2ccc(OCc3cn4ccccc4n3)cc2)CC1	.	.	.	.	.	3
C/C(=N\NC(=O)c1cccc(N/N=C(\C)c2cc(O)ccc2O)c1)c1cc(O)ccc1O	-6	100*	5	17	23	7
Cc1ccc(S(=O)(=O)c2c(N)n(Cc3ccco3)c3nc4ccccc4nc23)cc1C	-28	12	-1	32*	15	20
O=c1c(/C=N/Nc2ccccc2)c(Sc2nnnn2-c2ccccc2)nc2ccccn12	-18	33	-5	.	.	.
Cc1cccc(C(=O)N2CCc3cc(-c4nc(NC(=O)Cn5nnc6ccccc6c5=O)sc4C)ccc32)c1	67*	51*	-4	3	7	-1
Nc1nc(NCCO)nc(N2CCCCCC2)c1[N+](=O)[O-]	.	.	.	-2	6	7
CCCCN(C(=O)c1cc(=O)[nH]c2ccccc12)c1c(N)n(CCCC)c(=O)[nH]c1=O	.	.	.	-6	-9	8
Cc1cc(C)c(C)c(S(=O)(=O)N[C@@H](C)C(=O)OCC(=O)NC2CCCC(C)C2C)c1C (stereo not given in full)	.	.	.	.	.	1
COc1ccc(/C=N/Nc2nonc2N)cc1	-12	61*	0	4	3	1
CCOC(=O)C1CCN(CC(=O)Nc2c(C(=O)OC)[nH]c3ccccc23)CC1	-33	13	-1	.	.	.
CCN1/C(=C/c2ccc3cc(C)ccc3[n+]2C)Sc2ccc3sccc3c21	-28	60*	38	.	.	.
COc1cccc(NC(=O)c2ccc(N3C(=O)C4CC=CCC4C3=O)cc2)c1 (stereo not given)	.	.	.	7	5	2
COc1ccccc1N1CCN(S(=O)(=O)c2cn(C)c(=O)n(C)c2=O)CC1	-13	9	0	47*	-7	-8
Cc1ccc(-c2ccc(/C=N/N=C3/NC(=O)C(CC(=O)O)S3)o2)c([N+](=O)[O-])c1 (stereo not given)	-37	29	1	12	22	10
CN1CCc2c(sc(/N=C/c3ccco3)c2C(N)=O)C1	-20	0	-2	46*	46*	8
CCCCC(=O)Nc1ccc(C(=O)N2CCC(C(=O)OCC)CC2)cc1	-6	17	64*	6	5	3
COc1cc(/C=N/NC(=O)c2ccc(Cn3cc([N+](=O)[O-])cn3)o2)cc(Br)c1O	-23	56*	0	1	-4	9
O=C(Cc1ccccc1)c1c[nH]c(C(=O)NC2CCCC2)c1	-6	-1	-5	6	5	1
COc1cccc(NC(=S)NN=C2CCCCCC2)c1	-57	-18	1	.	.	.
O=C(CNC(=O)C(c1ccccc1)c1ccccc1)N/N=C/c1cccnc1	-3	95*	.	-4	-4	-2
Oc1ccc(N=Cc2ccc(O)c(O)c2)cc1	-13	67*	9	23	28	3
O=C(O)c1cccc(S(=O)(=O)Nc2cccc(S(=O)(=O)N3CCCCCC3)c2)c1	1	15	-6	6	-2	3
SMILES	Mcl1 Bid PPI	Mcl1 Noxa PPI	Mcl-1 Bim block	Bcl-xL primary	MCL1-BIM inh	GLD-1 RNA inh
CC(C)(C)Cc1nnc(NC(=O)c2ccco2)s1	.	.	.	1	4	0
O=C(Nc1ccc(N2CCCC2)cc1)c1ccccc1F	-30	82*	-5	5	5	-1
COC(=O)\C(C(C)=O)=C(/C=C/C=C/N(C)C)N(C)C	-57	3	6	32*	26	21
Cc1ccc(NC2=C(Cl)C(=O)c3ccccc3C2=O)cc1	-3	20	23	5	1	5
COC(=O)c1nnn(-c2cc(Cl)cc(Cl)c2)c1C(=O)OC	-4	17	.	0	-3	7
CC1(C)Cc2c(sc3ncn4c(=S)[nH]nc4c23)CO1	-57	67*	0	14	2	2
Cc1ccccc1NC(=O)c1c(C)[nH]c(=S)c(C#N)c1-c1ccc(Cl)cc1	71*	-45	.	-7	-17	-14
Cn1c(N)c(C(=O)COC(=O)C2=NNC(=O)CC2)c(=O)n(C)c1=O	-32	6	.	-1	-1	-7
Nc1nonc1N/N=C/c1c(O)ccc2ccccc12	-21	51*	1	3	7	0
CC1CCCCC12NC(=O)N(CC(=O)Nc1sccc1C(N)=O)C2=O (stereo not given)	.	.	.	9	7	1
C=CCNCCCOc1ccc(Cl)cc1Br	77*	25	-2	2	-2	3
CC1=Nc2cccc3cccc(c23)N1C	-38	61*	-3	1	2	5
Cn1c2c(c(=O)n(C)c1=O)C(NS(=O)(=O)c1ccccc1)(C(F)(F)F)C(=O)N2 (stereo not given)	-95	51*	0	6	7	5
C[C@@]12C(=O)N(Cc3ccc(Cl)cc3)CC(=O)N1[C@H]1c3ccccc3OC[C@@H]1[C@@H]2c1ccccc1	.	.	.	4	7	-2
O=[N+]([O-])c1ccc(N/N=C/c2cn(Cc3ccc(F)cc3)c3ccccc23)nc1	94*	57*	-3	-28	-50	-8
Cc1ccc2nc(-c3ccc(NC(=O)CCS(=O)(=O)c4ccccc4)cc3)sc2c1	-20	24	-3	-2	-3	-12
O=C(Nc1nc2c(F)cc(F)cc2s1)C1CC(=O)N(Cc2ccco2)C1 (stereo not given)	-20	59*	.	9	13	5
CCN(CC)c1ccc(NC(=O)/C=C\c2ccccc2Cl)cc1	29	91*	0	-3	9	-8
C=CCc1ccccc1OCCNCCCOC	84*	18	0	4	3	-2
Cn1ncc(N=Cc2c(O)ccc3ccccc23)c1C(=O)Nc1cccc(Cl)c1	55*	44	2	31*	46*	10
Cc1cccc2sc(NNC(=O)c3cc(=O)c4ccccc4o3)nc12	-56	37	-5	4	-13	-8
COc1cccc(/C=C(\CC(=O)O)c2nc3ccccc3s2)c1	-8	6	0	-1	0	-2
Cc1ccc2nc(NC(=O)CN3C(=O)NC4(CCCC4)C3=O)sc2c1	.	.	.	-7	-9	-4
Cc1ccc2[nH]c3c(c2c1)CN(C(=O)CN1CCN(C(=O)c2ccco2)CC1)CC3	-36	11	.	48*	30	32*
